Assay results published in the supplement of paper PMC11732987, “Enantioselective OTUD7B fragment discovery through chemoproteomics screening and high-throughput optimisation” (Communications Chemistry, 2025).

Assays:
Experiment in all cases: log2 ratio of Biotin-Ahx-Ub-VS probe labelling (fragment/DMSO); higher = less target engagement (more negative = stronger competition), active = hit call of the paper (q ≤ 0.05, log2 ratio ≤ -1)
Conditions in all cases: compound concentration: 200 uM; treatment time: 3 h
[1] = target: USP9X (UniProt Q93008)
Method in brief: (§1)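 Labelled DUBs from HEK293T lysate were NeutrAvidin-enriched, digested with LysC and trypsin, and run by diaPASEF LC-MS/MS. Before that, each 495 µg sample in Tris/CHAPS/IGEPAL buffer with protease inhibitors was treated in triplicate with fragment at 200 µM or vehicle for 3 h, then with Biotin-Ahx-Ub-VS at 0.5 µM final for 1 h. Values are average log2 ratios of fragment over vehicle by unpaired t-test, based on global-median-normalised Spectronaut label-free quantities from proteins with ≥2 unique peptides.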

[2] = target: UniProt O00487
Sequence of UniProt O00487 (O00487 whole entry): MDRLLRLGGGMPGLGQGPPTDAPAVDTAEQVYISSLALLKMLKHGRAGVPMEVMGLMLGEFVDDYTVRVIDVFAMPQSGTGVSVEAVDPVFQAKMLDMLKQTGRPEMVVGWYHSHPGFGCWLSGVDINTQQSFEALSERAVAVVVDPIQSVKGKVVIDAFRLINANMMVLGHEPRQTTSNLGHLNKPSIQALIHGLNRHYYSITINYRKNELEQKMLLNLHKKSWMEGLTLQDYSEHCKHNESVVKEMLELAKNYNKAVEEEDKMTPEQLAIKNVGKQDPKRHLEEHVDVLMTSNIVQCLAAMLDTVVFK
Method in brief: as §1

[3] = target: UniProt O00507
Sequence of UniProt O00507 (O00507 whole entry): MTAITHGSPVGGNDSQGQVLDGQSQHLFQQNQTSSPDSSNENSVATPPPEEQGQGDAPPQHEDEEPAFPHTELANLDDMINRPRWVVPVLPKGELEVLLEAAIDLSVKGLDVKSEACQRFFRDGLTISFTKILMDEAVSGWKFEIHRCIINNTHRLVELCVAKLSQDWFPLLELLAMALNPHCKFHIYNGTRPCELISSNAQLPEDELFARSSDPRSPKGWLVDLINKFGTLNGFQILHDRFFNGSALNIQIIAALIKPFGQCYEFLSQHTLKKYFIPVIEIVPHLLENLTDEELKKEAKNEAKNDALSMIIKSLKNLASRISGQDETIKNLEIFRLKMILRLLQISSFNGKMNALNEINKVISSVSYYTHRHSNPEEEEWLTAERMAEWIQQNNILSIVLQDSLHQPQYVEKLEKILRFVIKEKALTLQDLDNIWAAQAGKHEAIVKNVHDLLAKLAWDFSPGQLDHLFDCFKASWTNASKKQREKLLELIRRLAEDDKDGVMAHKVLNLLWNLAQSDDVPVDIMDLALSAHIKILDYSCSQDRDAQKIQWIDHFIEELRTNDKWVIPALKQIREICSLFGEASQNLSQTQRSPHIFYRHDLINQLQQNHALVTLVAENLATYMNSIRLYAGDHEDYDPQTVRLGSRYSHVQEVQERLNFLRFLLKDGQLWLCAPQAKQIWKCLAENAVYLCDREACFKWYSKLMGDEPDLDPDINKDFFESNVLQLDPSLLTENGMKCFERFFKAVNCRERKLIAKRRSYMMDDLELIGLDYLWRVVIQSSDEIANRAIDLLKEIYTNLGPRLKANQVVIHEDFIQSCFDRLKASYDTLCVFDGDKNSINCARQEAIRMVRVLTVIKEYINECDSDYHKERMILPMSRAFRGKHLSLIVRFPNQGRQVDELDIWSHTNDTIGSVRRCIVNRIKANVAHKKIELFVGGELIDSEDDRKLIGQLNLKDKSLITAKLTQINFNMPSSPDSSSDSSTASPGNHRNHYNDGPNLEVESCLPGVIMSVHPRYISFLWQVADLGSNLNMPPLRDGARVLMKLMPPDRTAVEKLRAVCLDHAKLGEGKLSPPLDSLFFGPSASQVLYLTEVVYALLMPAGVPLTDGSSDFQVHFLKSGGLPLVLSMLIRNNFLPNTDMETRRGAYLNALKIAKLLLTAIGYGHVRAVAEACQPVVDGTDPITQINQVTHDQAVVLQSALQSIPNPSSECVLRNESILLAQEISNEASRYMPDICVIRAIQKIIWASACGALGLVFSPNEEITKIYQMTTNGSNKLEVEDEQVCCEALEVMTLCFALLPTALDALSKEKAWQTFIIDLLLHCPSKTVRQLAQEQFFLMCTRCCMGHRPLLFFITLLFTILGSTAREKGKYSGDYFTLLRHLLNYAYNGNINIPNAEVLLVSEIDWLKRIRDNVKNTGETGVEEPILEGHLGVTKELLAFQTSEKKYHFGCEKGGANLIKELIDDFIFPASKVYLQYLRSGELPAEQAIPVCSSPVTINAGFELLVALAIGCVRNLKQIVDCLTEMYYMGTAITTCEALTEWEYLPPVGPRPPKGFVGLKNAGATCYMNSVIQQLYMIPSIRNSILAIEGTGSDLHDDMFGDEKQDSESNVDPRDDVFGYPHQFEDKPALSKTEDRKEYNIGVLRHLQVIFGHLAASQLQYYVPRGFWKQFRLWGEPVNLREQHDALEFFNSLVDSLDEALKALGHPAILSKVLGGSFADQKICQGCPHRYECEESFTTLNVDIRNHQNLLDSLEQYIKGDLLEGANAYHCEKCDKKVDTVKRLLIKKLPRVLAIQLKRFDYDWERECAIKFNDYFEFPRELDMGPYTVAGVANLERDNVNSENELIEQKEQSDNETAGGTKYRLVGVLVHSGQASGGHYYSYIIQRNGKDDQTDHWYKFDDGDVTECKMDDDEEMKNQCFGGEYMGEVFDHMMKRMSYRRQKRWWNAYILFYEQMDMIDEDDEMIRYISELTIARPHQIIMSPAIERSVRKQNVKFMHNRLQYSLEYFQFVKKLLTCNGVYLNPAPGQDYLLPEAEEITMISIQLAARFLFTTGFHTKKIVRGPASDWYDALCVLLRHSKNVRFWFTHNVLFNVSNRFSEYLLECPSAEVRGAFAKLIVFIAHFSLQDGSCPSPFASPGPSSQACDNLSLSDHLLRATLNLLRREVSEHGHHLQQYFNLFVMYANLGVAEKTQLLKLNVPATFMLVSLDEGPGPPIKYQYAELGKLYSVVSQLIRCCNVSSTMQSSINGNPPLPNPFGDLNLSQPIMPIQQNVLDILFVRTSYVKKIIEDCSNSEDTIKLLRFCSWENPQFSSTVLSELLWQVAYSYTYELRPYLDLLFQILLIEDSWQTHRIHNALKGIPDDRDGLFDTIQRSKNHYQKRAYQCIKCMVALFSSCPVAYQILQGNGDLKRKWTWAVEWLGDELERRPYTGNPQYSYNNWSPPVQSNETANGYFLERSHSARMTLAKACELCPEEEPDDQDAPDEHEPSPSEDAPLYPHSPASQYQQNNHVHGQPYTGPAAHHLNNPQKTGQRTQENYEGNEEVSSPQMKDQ
Method in brief: as §1

[4] = target: UniProt P51784
Sequence of UniProt P51784 (P51784 whole entry): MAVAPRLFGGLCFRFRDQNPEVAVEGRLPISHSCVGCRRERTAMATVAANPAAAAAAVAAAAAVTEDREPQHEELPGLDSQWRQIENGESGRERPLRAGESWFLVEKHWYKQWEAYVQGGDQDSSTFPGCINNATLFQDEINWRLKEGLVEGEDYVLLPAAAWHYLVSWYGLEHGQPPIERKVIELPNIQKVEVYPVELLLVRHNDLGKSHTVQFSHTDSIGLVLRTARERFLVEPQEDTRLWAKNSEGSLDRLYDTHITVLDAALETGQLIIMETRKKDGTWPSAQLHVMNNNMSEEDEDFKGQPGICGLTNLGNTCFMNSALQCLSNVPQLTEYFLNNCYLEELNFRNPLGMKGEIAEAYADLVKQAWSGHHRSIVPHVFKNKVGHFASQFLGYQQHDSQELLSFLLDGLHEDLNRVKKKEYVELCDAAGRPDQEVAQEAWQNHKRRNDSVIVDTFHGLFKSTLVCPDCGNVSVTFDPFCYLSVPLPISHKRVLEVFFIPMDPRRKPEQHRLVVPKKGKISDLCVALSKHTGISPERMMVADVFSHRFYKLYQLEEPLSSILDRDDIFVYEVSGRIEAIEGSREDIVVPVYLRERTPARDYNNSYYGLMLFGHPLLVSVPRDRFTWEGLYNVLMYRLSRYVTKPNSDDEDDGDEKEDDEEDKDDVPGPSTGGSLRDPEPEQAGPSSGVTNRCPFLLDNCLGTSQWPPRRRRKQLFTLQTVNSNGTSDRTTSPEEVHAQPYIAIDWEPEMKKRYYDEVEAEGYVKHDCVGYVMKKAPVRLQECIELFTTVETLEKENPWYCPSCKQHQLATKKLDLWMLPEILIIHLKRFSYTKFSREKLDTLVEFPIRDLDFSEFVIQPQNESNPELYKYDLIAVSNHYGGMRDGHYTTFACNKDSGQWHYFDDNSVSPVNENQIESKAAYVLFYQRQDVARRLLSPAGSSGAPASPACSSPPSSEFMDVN
Method in brief: as §1

[5] = target: T1, UniProt Q5T2D3
T1 sequence (whole entry): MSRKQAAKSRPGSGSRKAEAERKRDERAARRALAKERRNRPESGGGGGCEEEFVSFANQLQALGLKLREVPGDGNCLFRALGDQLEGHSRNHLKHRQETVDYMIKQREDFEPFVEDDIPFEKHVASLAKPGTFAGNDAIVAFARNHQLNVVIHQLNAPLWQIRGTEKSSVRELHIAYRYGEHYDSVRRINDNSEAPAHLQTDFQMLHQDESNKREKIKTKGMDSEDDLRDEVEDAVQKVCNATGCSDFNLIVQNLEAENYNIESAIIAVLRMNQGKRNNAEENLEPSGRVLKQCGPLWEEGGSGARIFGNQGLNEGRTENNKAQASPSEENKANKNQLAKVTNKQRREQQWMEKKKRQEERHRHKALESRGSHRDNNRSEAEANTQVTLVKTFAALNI
Method in brief: as §1

[6] = target: T2, UniProt Q8TE49
T2 sequence (whole entry): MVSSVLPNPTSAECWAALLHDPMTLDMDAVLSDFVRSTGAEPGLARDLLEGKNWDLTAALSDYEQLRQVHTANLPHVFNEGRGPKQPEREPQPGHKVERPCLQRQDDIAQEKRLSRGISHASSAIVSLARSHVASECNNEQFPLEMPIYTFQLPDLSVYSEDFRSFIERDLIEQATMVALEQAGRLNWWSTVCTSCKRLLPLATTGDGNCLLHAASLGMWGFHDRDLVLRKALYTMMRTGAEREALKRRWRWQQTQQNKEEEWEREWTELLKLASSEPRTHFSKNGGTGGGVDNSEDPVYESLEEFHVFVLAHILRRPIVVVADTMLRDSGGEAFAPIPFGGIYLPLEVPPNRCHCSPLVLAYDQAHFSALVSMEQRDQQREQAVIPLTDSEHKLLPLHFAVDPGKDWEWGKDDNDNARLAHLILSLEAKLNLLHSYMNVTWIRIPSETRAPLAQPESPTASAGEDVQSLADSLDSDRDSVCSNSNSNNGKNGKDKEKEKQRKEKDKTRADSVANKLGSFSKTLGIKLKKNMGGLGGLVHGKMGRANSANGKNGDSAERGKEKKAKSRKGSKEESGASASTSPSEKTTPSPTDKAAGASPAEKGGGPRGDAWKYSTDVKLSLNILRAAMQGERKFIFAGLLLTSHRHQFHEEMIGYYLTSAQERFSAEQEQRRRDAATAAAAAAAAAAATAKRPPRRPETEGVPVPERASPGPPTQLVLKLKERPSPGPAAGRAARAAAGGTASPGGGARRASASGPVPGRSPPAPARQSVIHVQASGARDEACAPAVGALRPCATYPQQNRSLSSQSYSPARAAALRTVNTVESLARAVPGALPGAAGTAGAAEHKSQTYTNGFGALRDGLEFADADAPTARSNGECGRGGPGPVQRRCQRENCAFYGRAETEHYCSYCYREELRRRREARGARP
Method in brief: as §1

[7] = target: T3, UniProt Q9P2H5
T3 sequence (whole entry): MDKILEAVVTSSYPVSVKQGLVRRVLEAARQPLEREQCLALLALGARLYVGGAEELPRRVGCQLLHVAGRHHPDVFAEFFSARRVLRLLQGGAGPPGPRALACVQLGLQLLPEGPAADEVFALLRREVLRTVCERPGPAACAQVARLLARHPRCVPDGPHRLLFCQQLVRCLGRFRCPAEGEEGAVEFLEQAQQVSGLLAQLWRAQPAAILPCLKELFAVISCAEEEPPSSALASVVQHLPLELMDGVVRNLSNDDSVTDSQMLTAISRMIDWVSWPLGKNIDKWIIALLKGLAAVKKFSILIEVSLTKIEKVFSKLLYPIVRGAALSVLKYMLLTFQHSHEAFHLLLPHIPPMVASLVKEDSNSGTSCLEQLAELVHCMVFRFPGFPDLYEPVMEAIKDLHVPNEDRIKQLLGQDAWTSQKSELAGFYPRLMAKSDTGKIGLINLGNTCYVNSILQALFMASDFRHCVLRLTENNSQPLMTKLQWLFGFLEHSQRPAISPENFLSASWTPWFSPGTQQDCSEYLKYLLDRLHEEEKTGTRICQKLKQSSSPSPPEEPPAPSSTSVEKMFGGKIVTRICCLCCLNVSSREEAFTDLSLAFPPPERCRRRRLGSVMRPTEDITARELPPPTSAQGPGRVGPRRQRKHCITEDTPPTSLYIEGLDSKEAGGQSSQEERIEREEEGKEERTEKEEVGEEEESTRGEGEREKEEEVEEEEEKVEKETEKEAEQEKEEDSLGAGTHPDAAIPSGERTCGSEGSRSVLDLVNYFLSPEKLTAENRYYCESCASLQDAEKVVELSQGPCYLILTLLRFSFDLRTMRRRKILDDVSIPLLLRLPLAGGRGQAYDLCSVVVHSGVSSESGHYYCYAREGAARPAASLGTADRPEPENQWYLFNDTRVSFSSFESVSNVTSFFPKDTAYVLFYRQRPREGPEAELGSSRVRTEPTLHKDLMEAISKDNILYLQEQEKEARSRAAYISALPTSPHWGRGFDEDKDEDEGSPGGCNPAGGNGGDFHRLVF
Method in brief: as §1

[8] = target: T4, UniProt Q9UGI0
T4 sequence (whole entry): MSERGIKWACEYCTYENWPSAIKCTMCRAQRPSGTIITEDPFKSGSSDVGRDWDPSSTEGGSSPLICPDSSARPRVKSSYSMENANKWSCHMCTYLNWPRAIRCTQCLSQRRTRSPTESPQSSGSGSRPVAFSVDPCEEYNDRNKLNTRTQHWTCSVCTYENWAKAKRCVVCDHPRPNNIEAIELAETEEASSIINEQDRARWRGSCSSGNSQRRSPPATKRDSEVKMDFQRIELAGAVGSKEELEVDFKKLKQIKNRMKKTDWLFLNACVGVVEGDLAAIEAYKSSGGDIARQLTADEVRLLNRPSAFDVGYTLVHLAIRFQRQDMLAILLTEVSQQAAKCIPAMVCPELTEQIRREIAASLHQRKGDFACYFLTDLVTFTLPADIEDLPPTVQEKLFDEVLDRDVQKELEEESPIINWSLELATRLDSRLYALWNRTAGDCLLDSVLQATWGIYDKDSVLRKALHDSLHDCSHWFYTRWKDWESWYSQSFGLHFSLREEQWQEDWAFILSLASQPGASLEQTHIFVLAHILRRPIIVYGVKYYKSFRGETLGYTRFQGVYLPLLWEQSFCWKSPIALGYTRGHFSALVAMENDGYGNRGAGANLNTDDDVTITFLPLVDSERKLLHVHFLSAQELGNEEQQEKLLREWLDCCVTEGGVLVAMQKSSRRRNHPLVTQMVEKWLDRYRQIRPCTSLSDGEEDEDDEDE
Method in brief: as §1

[9] = target: T5, YOD1 (UniProt Q5VVQ6)
T5 sequence (whole entry): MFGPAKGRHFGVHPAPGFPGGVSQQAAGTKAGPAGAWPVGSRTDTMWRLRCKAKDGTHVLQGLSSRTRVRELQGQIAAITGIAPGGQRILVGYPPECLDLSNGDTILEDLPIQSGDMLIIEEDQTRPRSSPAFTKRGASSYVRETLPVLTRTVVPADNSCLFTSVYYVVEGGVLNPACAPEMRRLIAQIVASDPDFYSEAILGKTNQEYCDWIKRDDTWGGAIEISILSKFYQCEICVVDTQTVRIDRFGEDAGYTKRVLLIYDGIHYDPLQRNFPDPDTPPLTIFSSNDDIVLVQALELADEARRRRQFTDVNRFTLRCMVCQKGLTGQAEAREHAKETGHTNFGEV
Method in brief: as §1

Measured: log2 ratio of Biotin-Ahx-Ub-VS probe labelling

O=C(CCl)Nc1nnc(CC(F)(F)F)o1
inactive: [1] -0.134 | [2] -0.296 | [3] -0.0948 | [4] -6e-05 | [5] -0.844 | [6] -0.179 | [7] -0.149 | [8] -0.304 | [9] 0.0603
